In PubChem BioAssay (Tox21):
Several values for one entry are separate records, joined by “and”; a condition that tells them apart may be missing. Equal entries are not always repeated. Results filed as inconclusive are left out. Where a call stands in place of a potency, no number is given. The source holds several records for some structures; these can differ, active in one and inactive in another. Activity calls are given as the source filed them. Unless noted, the call rests on the fitted dose curve; in most records, active means well fitted curve in the direction sought with a large enough effect in the repeat runs; inconclusive means weak or mixed curves; inactive means no such curve, though single readings can be large; an effect the other way counts as inactive or inconclusive.

Columns and labels:
[1] = qHTS assay to identify small molecule agonists of the estrogen receptor alpha (ER-alpha) signaling pathway in the presence of an antagonist - cell viability counter screen (AID 1259386);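 further: series mostly up to about 92 µM; cells exposed to compounds for 22 h at 37 °C before the viability read; nearly all actives have a fitted effect of over 30% in size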
Summary of the method: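 Cell viability in VM7Luc4E2 cells (endogenous full-length ER-alpha) measured by CellTiter-Fluor fluorescence in the same wells as the luciferase screen. Cells pre-cultured 5 days in charcoal-stripped serum, then treated 22 h with compounds at 15 concentrations plus 10.0nM ICI-182,780.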

[2] = biological target: Progesterone receptor (Homo sapiens) (UniProt P06401); experiment: qHTS assay to identify small molecule agonists of the progesterone receptor (PR) signaling pathway (AID 1346784; calls by dose curve; further: nearly all actives have a fitted effect of over 30% in size)
Summary of the method: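 HEK 293T PR-UAS-bla reporter cells, 2% charcoal-stripped FBS; 6 hr settle at 37C/5% CO2, compound (DMSO) 16 hr, LiveBLAzer B/G FRET substrate 2 hr RT, fluorescence intensity read.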

[3] = biological target: Progesterone receptor (Homo sapiens) (UniProt P06401); experiment: qHTS assay to identify small molecule antagonists of the progesterone receptor (PR) signaling pathway (AID 1346795; active means well fitted inhibition curve with a large enough effect in the signal ratio in the repeat runs, not every such curve was filed as active; the % refers to the signal ratio)
Summary of the method: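 Beta-lactamase reporter, HEK293T PR-UAS-bla line; 2% charcoal-stripped FBS; 6 hr pre-incubation, 37C/5% CO2. Compound + R5020 1 nM final, 16 hr. LiveBLAzer B/G FRET substrate, 2 hr RT; fluorescence intensity read.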

[4] = qHTS assay to identify small molecule antagonists of the progesterone receptor (PR) signaling pathway - cell viability counter screen (AID 1346798); further: series mostly up to about 92 µM; nearly all actives have a fitted effect of over 50% in size
Summary of the method: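 Luminescence readout (CellTiter-Glo, 30 min, RT) of viability in PR-UAS-bla HEK293T cells exposed to compound and R5020 agonist for 16 hr at 37C, 5% CO2; run in the same wells as the beta-lactamase reporter read.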

[5] = qHTS assay to identify small molecule agonists of the progesterone receptor (PR) signaling pathway - cell viability counter screen (AID 1346799; calls by dose curve; further: nearly all actives have a fitted effect of over 45% in size)
Summary of the method: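 HEK293T PR-UAS-bla, 3,000 cells/well, 2% charcoal-stripped FBS; 6 h settle, compound 16 h at 37C/5% CO2; LiveBLAzer 2 h RT, then CellTiter-Glo 30 min RT, luminescence read.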

[6] = qHTS assay to identify small molecule antagonists of the TGF-beta/Smad signaling pathway - cell viability counter screen (AID 1346824); further: nearly all actives have a fitted effect of over 50% in size
Summary of the method: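 SBE-bla HEK 293T cells, incubated overnight, then compound plus 0.25 ng/mL TGF-beta1 (stock added) for 5 hr at 37 C. Viability was read in the same wells by CellTiter-Glo luminescence after 30 min at room temperature.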

[7] = qHTS assay to identify small molecule agonists of the TGF-beta/Smad signaling pathway - cell viability counter screen (AID 1346829); further: top concentration of the series differs between compounds; nearly all actives have a fitted effect of over 45% in size
Summary of the method: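 In parallel with the Smad reporter read, viability of HEK 293T cells stably carrying SBE-bla is quantified by ATP luminescence following 5 hr compound treatment.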

[8] = qHTS assay to identify small molecule agonists of the TGF-beta/Smad signaling pathway (AID 1346859; active means well fitted activation curve with a large enough effect in the signal ratio in the repeat runs, not every such curve was filed as active; the % refers to the signal ratio; further: potency means the concentration at half of the fitted maximal effect; on activation: series mostly up to about 77 µM)
Summary of the method: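 Read-out: fluorescence at 460 and 530 nm (405 nm excitation) after a 2 hr room-temperature incubation with beta-lactamase FRET substrate. SBE-bla HEK 293T cells had been treated with test compounds for 5 hr at 37 C.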

[9] = biological target: Thyrotropin-releasing hormone receptor (Homo sapiens) (UniProt P34981); experiment: qHTS assay to identify small molecule antagonists of the thyrotropin-releasing hormone receptor (TRHR) signaling pathway (AID 1346877; active means well fitted inhibition curve with a large enough effect in the repeat runs, not every such curve was filed as active; further: series mostly up to about 51 µM)
Summary of the method: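 TRHR-expressing HEK293 cells loaded with calcium dye for 2 h at 37 C; compounds pre-incubated 5 min at room temperature before TRH challenge at 1 nM final. Intracellular calcium fluorescence read kinetically for 3 min; 15 concentrations in triplicate.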

[10] = biological target: Thyrotropin-releasing hormone receptor (Homo sapiens) (UniProt P34981); experiment: qHTS assay to identify small molecule agonists of the thyrotropin-releasing hormone receptor (TRHR) signaling pathway (AID 1346891; calls by dose curve; further: series mostly up to about 58 µM)
Summary of the method: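 HEK293/TRHR cells, 1500 per well, 18 h 37 °C; Ca dye 2 h 37 °C; pin-tool compound addition (agonist mode); kinetic fluorescence 3 min, 1 s reads; 15 concentrations, triplicate.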

[11] = Human pregnane X receptor (PXR) small molecule agonists, qHTS cell viability counter screen (AID 1346977); further: nearly all actives have a fitted effect of over 50% in size
Summary of the method: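 Fluorescence read-out (CellTiter-Fluor) of viability in PXR-Luc HepG2 cells, multiplexed with the luciferase agonist read. Compounds in DMSO added after 5hr plating; 24hr total exposure at 37C, 5% CO2.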

[12] = Caspase-3/7 induction in HepG2 cells by small molecules, qHTS assay (AID 1346978); further: nearly all actives have a fitted effect of over 15% in size
Summary of the method: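 Wild-type HepG2 cells, 2,000/well, settled 5 hr at 37 C and 5% CO2, then compound-treated for 17 hr; caspase-3/7 activity read by luminescent Caspase-Glo 3/7 after 30 min at room temperature.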

[13] = Caspase-3/7 induction in CHO-K1 cells by small molecules, qHTS cell viability counter screen (AID 1346979); further: nearly all actives have a fitted effect of over 35% in size; further: potency means the concentration at half of the fitted maximal effect
Summary of the method: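 CHO-K1 wt, 1,500 cells/well; 5hr pre-incubation 37C/5% CO2; compound pin transfer (DMSO); 16hr exposure; CellTiter-Fluor added, 1hr, fluorescence read.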

[14] = Caspase-3/7 induction in CHO-K1 cells by small molecules, qHTS assay (AID 1346980); further: nearly all actives have a fitted effect of over 15% in size
Summary of the method: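 Wild-type CHO-K1 cells exposed to compounds for 17hr at 37 C, 5% CO2. Caspase-3/7 activity then measured by Caspase-Glo 3/7 luminescence after 30min at room temperature.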

[15] = Caspase-3/7 induction in HepG2 cells by small molecules, qHTS cell viability counter screen (AID 1346981); further: series mostly up to about 92 µM; nearly all actives have a fitted effect of over 30% in size
Summary of the method: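 Wild-type HepG2 cells, 2,000/well, settled 5 hr at 37 C, 5% CO2 before compound addition. Viability read by CellTiter-Fluor fluorescence, reagent added after 16 hr compound exposure, then 1 hr at 37C, in the same wells as the caspase read.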

[16] = biological target: Nuclear receptor subfamily 1 group I member 2 (Homo sapiens) (UniProt O75469); experiment: Human pregnane X receptor (PXR) small molecule agonists, qHTS assay (AID 1346982); further: nearly all actives have a fitted effect of over 35% in size; further: potency means the concentration at half of the fitted maximal effect
Summary of the method: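 PXR-Luc HepG2 reporter cells (CYP3A4-driven luciferase) in 5% charcoal-stripped FBS medium, plated 5 h before compound addition, then treated 24 h at 37C. Luciferase read by ONE-Glo luminescence after 30 min at room temperature.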

[17] = biological target: Acetylcholinesterase (Homo sapiens) (UniProt P22303); experiment: Acetylcholinesterase (AChE) small molecule antagonists: colormetric cell-based qHTS assay (AID 1347395; calls by dose curve; further: nearly all actives have a fitted effect of over 30% in size; further: potency means the concentration at half of the fitted maximal effect)
Summary of the method: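 SH-SY5Y cells; cpd 30 min 37 C; + DTNB/acetylthiocholine, 90 min 37 C; colorimetric thiocholine read; qHTS.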

[18] = biological target: Nuclear receptor subfamily 1 group I member 2 (Rattus norvegicus) (UniProt Q9R1A7); experiment: Rat pregnane X receptor (rPXR) activation by small molecules, qHTS assay (AID 1346983); settings: rPXR luciferase reporter cells, One-Glo luminescence, 24 h; stronger effect = higher value; further: nearly all actives have a fitted effect of over 20% in size
Summary of the method: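 Cell-based rPXR activation assay: rPXR cells, 2,000 per well, rested 5hr at 37 C, then exposed to compounds in DMSO for 24 hr at 37 C. Luciferase activity read by One-Glo luminescence after 30 min at room temperature.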

[19] = biological target: Nuclear receptor subfamily 1 group I member 2 (Homo sapiens) (UniProt O75469); experiment: CYP3A4 induction through human pregnane X receptor (PXR) by small molecules, qHTS assay (AID 1346984); further: nearly all actives have a fitted effect of over 40% in size
Summary of the method: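 DPX-2 HepG2 cells carrying a PXR response element and CYP3A4-promoter luciferase construct, treated with compounds 24 hr at 37C. Then P450-Glo CYP3A4 Luciferin-IPA substrate (3uM final) for 3 hr at 37C, One-Glo added, luminescence read.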

[20] = biological target: Nuclear receptor subfamily 1 group I member 2 (Homo sapiens) (UniProt O75469); experiment: Human pregnane X receptor (PXR) activation by small molecules, qHTS assay (AID 1346985); further: nearly all actives have a fitted effect of over 40% in size
Summary of the method: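 DPX-2 cells (HepG2 co-transfected with a PXR response element and a CYP3A4-promoter luciferase construct) were seeded at 2,000 per well, rested 5 hr at 37C, then exposed to DMSO-dissolved compounds for 24 hr. Activation was read as luciferase luminescence.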

Thyrotropin-releasing hormone receptor (Homo sapiens), sequence (P34981 whole entry, looked up): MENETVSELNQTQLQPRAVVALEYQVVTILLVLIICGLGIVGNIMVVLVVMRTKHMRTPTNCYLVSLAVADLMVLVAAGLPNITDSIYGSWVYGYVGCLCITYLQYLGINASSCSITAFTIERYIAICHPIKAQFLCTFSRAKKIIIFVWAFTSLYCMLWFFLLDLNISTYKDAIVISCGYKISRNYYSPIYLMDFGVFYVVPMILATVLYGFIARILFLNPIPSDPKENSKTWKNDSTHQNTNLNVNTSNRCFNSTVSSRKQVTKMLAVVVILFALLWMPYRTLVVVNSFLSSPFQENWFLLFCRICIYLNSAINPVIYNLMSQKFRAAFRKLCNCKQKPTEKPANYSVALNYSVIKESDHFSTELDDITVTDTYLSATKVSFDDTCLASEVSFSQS
Progesterone receptor (Homo sapiens), sequence (P06401 whole entry, looked up): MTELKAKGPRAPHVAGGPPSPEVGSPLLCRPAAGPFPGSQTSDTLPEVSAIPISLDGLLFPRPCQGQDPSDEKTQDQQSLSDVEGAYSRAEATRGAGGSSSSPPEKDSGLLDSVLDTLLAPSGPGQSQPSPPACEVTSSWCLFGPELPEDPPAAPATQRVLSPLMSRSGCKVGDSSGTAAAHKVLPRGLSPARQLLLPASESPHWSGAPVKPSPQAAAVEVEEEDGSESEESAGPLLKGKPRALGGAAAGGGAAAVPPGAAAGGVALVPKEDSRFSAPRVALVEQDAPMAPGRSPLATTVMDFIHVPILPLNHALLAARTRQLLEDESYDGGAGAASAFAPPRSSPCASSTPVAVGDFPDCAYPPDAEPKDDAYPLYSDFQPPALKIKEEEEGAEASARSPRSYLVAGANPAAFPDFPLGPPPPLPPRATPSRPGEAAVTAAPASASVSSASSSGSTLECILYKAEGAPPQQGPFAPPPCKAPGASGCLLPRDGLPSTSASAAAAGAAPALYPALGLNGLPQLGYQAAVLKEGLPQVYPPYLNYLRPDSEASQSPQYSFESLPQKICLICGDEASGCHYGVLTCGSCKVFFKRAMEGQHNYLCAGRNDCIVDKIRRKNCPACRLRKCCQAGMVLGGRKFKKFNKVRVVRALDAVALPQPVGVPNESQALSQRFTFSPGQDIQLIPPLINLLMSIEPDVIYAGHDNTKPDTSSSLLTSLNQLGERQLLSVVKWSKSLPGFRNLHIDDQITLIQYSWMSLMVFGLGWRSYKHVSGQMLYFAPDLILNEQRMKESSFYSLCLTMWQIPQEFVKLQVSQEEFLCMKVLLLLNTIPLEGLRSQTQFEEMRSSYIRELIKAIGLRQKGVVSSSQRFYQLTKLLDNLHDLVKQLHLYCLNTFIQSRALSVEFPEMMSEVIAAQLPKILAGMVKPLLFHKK
Nuclear receptor subfamily 1 group I member 2 (Homo sapiens), sequence (O75469 whole entry, looked up): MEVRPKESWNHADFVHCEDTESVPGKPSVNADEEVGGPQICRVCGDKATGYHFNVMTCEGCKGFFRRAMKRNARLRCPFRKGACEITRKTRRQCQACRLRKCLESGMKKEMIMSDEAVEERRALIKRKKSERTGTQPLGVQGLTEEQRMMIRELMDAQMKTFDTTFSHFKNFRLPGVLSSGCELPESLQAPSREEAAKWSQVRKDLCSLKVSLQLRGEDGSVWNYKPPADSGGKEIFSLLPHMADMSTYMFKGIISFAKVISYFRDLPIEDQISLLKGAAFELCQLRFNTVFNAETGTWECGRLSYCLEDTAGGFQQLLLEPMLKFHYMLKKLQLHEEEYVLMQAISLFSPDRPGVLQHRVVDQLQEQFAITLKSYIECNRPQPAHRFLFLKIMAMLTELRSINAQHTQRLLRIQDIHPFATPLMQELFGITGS
Acetylcholinesterase (Homo sapiens), sequence (P22303 whole entry, looked up): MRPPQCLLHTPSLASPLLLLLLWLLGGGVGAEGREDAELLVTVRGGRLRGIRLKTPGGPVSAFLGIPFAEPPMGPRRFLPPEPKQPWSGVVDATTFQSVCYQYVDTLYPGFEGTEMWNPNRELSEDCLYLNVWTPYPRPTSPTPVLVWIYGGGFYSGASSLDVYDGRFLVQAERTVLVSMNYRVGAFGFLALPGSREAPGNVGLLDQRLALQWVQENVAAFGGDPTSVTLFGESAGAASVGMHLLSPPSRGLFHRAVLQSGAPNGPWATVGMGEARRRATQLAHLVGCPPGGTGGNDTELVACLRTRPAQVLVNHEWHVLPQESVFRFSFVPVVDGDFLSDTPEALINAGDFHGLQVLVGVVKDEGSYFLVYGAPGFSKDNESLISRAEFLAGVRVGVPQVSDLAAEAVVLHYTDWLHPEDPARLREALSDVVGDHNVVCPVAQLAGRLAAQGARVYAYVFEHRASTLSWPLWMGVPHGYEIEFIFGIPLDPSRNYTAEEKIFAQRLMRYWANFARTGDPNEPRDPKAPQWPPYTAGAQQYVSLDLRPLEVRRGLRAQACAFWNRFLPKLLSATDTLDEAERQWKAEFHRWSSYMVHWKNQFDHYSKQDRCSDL
Nuclear receptor subfamily 1 group I member 2 (Rattus norvegicus), sequence (Q9R1A7 whole entry, looked up): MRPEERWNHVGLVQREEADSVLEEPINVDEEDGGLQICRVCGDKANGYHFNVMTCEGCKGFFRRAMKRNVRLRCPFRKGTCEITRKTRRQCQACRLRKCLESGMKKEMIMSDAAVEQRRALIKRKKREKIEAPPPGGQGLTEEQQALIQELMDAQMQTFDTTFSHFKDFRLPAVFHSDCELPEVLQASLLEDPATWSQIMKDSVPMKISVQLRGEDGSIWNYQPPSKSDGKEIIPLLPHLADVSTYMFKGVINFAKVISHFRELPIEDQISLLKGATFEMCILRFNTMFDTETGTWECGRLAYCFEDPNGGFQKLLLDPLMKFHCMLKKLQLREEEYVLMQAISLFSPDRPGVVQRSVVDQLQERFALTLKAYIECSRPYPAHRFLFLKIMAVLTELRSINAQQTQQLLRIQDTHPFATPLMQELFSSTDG

| SMILES | Potency [1] | Potency [2] | Potency [3] | Potency [4] | Potency [5] | Potency [6] | Potency [7] | Potency [8] | Potency [9] | outcome [10] | Potency [11] | Potency [12] | Potency [13] | Potency [14] | Potency [15] | Potency [16] | Potency [17] | max activation [18] | Potency [19] | outcome [20] |
| --- | --- | --- | --- | --- | --- | --- | --- | --- | --- | --- | --- | --- | --- | --- | --- | --- | --- | --- | --- | --- |
| ClCC(Cl)CCl | inactive | inactive | inactive | inactive | inactive | inactive | inactive | inactive | inactive | inactive | inactive | inactive | inactive | inactive | inactive | inactive | inactive |  |  |  |
| O=C(O)CF | inactive | inactive | inactive | inactive | inactive | inactive | inactive | inactive | inactive | inactive | inactive | inactive | inactive | inactive | inactive | inactive | inactive |  |  |  |
| Cc1ccc(N=CN(C)C=Nc2ccc(C)cc2C)c(C)c1 | inactive | inactive | inactive | inactive | inactive | inactive | inactive | inactive | inactive | inactive | inactive | inactive | inactive | inactive | inactive |  | inactive | 0.462% (inactive) | inactive | inactive |
| O=C1CCCO1 | inactive | inactive | inactive | inactive | inactive | inactive | inactive | inactive | inactive | inactive | inactive | inactive | inactive | inactive | inactive | inactive | inactive |  |  |  |
| Oc1ccc(Cl)cc1Cl | inactive | inactive | inactive | inactive | inactive | inactive | inactive | 48.6 µM (active) and inactive | inactive | inactive | inactive | inactive | inactive | inactive | inactive | inactive | inactive |  |  |  |
| [CH3][Sn]([Cl])([Cl])[Cl] | inactive | inactive | inactive | inactive | inactive | inactive | inactive | inactive | inactive | inactive | inactive | inactive | inactive | inactive | inactive | inactive | inactive |  |  |  |
| CCOP(=O)(OCC)OCC | inactive | inactive | inactive | inactive | inactive | inactive | inactive | inactive | inactive | inactive | inactive | inactive | inactive | inactive | inactive | inactive | inactive |  |  |  |
| Cc1cc(Cl)ccc1N=CN(C)C | inactive | inactive | inactive | inactive | inactive | inactive | inactive | inactive | inactive | inactive | inactive | inactive | inactive | inactive | inactive |  |  |  |  |  |
| CCOC(=O)c1ccccc1N | inactive | inactive | inactive | inactive | inactive | inactive | inactive | inactive | inactive | inactive | inactive | inactive | inactive | inactive | inactive | inactive | inactive |  |  |  |
| N#CC(c1ccccc1)c1ccccc1 | inactive | inactive | inactive | inactive | inactive | inactive | inactive | inactive | inactive | inactive | inactive | inactive | inactive | inactive | inactive | inactive | inactive |  |  |  |
| N#CCCCCC#N | inactive | inactive | inactive | inactive | inactive | inactive | inactive | inactive | inactive | inactive | inactive | inactive | inactive | inactive | inactive | inactive | inactive |  |  |  |
| ClC(Cl)=C(Cl)C(Cl)=C(Cl)Cl | inactive | inactive | inactive | inactive | inactive | inactive | inactive | inactive | inactive | inactive | inactive | inactive | inactive | inactive | inactive | inactive | inactive |  |  |  |
| C=C(C)C#N | inactive | inactive | inactive | inactive | inactive | inactive | inactive | inactive | inactive | inactive | inactive | inactive | inactive | inactive | inactive | inactive | inactive |  |  |  |
| COP(=O)(NC(C)=O)SC (configuration not stated) | inactive | inactive | inactive | inactive | inactive | inactive | inactive | inactive | inactive | inactive | inactive | inactive | 48.6 µM (active) and inactive | inactive | inactive | inactive | inactive |  |  |  |
| CC(C)Nc1nc(Cl)nc(NC(C)C)n1 | inactive | inactive | inactive | inactive | inactive | inactive | inactive | inactive | inactive | inactive | inactive | inactive | inactive | inactive | inactive | 54.4 µM (active) and 24.3 µM (active) | inactive and 31.7 µM (active) |  |  |  |
| CCCCOCC1CO1 (configuration not stated) | inactive | inactive | inactive | inactive | inactive | inactive | inactive | inactive | inactive | inactive | inactive | inactive | inactive | inactive | inactive | inactive | inactive |  |  |  |
